# According to PubChem BioAssay (EPA / NIEHS):
# The source made the active and inactive calls. Rule for the calls: active = hit-call score of the fitted dose curve at least 0.9, where 1 is the maximum; inactive = score below 0.9.
# Tests used:
# [1] = read-out: TIMP metallopeptidase inhibitor 2 (TIMP2), TIMP2 (gene 7077); experiment: BSK_KF3CT_TIMP2: BioMAP Diversity Plus: KF3CT Assay for TIMP metallopeptidase inhibitor 2 (TIMP2) Biomarker Activity (AID 2283071); settings: primary human keratinocytes with fibroblasts; actives raise or lower the signal
# Summary of the method: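 Co-culture of human primary keratinocytes and foreskin fibroblasts, measured 24 h after chemical dosing. TIMP-2 quantified by ELISA and fitted in both directions relative to DMSO. Cytotoxicity checked in parallel cultures by SRB total-protein staining.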
# [2] = read-out: Transforming growth factor beta 1 (TGFb1), TGFB1 (gene 7040); experiment: BSK_KF3CT_TGFb1: BioMAP Diversity Plus: KF3CT Assay for Transforming growth factor beta 1 (TGFb1) Biomarker Activity (AID 2283072); settings: primary human keratinocytes with fibroblasts; actives raise or lower the signal
# Summary of the method: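 Human keratinocyte/foreskin fibroblast co-culture; TGF-b1 measured by ELISA 24 h after dosing, fitted bidirectionally versus DMSO. Cytotoxicity checked in parallel cultures by total protein (SRB staining, 560 nm).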
# [3] = read-out: C-C motif chemokine 2 (Homo sapiens) (UniProt P13500); experiment: BSK_KF3CT_MCP1: BioMAP Diversity Plus: KF3CT Assay for Monocyte Chemoattractant Protein 1 (MCP1/CCL2) Biomarker Activity (AID 2283073); settings: primary human keratinocytes with fibroblasts; actives raise or lower the signal
# Summary of the method: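 Keratinocytes and foreskin fibroblasts were co-cultured, dosed with chemical, and sampled 24 h later. MCP-1 was quantified by ELISA, and the endpoint was analyzed with bidirectional fitting using DMSO as negative control.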
# [4] = read-out: Matrix Metallopeptidase 9 (MMP9), MMP9 (gene 4318); experiment: BSK_KF3CT_MMP9: BioMAP Diversity Plus: KF3CT Assay for Matrix Metallopeptidase 9 (MMP9) Biomarker Activity (AID 2283074); settings: primary human keratinocytes with fibroblasts; actives raise or lower the signal;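 for AC50: MMP9 protein level quantified by ELISA in the co-culture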
# Summary of the method: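 Human keratinocyte/foreskin fibroblast co-culture; compound added; 24 h; MMP-9 by ELISA; bidirectional fit vs DMSO baseline.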
# [5] = read-out: CD40, CD40 (gene 958); experiment: BSK_LPS_CD40: BioMAP Diversity Plus: LPS Assay for CD40 Biomarker Activity (AID 2283076); settings: primary human HUVEC with PBMC; actives raise or lower the signal
# Summary of the method: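 CD40 signal, measured by ELISA, is fitted in both directions relative to DMSO vehicle. The system is an LPS-driven human vascular primary co-culture of endothelial cells and PBMC, sampled 24 h after compound addition.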
# [6] = read-out: E-selectin (Homo sapiens) (UniProt P16581); experiment: BSK_LPS_Eselectin: BioMAP Diversity Plus: LPS Assay for Eselectin Biomarker Activity (AID 2283077); settings: primary human HUVEC with PBMC; actives raise or lower the signal
# Summary of the method: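 Signal of E-selectin, detected by ELISA, served as the endpoint; cells were umbilical vein endothelium with PBMC, read 24 h after treatment. DMSO defined baseline, and both increases and decreases were fitted.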
# [7] = read-out: Interleukin-8 (IL8), CXCL8 (gene 3576); experiment: BSK_LPS_IL8: BioMAP Diversity Plus: LPS Assay for Interleukin-8 (IL8) Biomarker Activity (AID 2283078); settings: primary human HUVEC with PBMC; actives raise or lower the signal
# Summary of the method: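 Endothelial cells and PBMC from human donors are co-cultured, treated with chemicals and LPS, then assayed for IL-8 by ELISA after 24 h. Parallel SRB staining (0.1% SRB after 10% TCA fixation, 560 nm) flags cytotoxicity.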
# [8] = BSK_LPS_SRB: Viability Assessment in the BioMAP Diversity Plus: LPS Assay (AID 2283079); settings: primary human HUVEC with PBMC;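 note: total protein by sulforhodamine B absorbance as a cytotoxicity measure; measured one day after compound addition; fitted in both directions against DMSO so loss or gain of signal counts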
# Summary of the method: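 Overt cytotoxicity was gauged by sulforhodamine B total-protein staining in a primary human vascular endothelial and mononuclear cell co-culture 24 h post-dosing. Activity was fitted in both directions relative to DMSO.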
# [9] = read-out: Interleukin-1 alpha (IL1a), IL1A (gene 3552); experiment: BSK_LPS_IL1a: BioMAP Diversity Plus: LPS Assay for Interleukin-1 alpha (IL1a) Biomarker Activity (AID 2283080); settings: primary human HUVEC with PBMC; actives raise or lower the signal
# Summary of the method: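 Measured: IL-1 alpha via ELISA at 24 h in LPS-activated human umbilical vein endothelium–PBMC co-culture. Baseline: DMSO, bidirectional fitting.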
# [10] = read-out: Monocyte Chemoattractant Protein-1 (MCP1), CCL2 (gene 6347); experiment: BSK_LPS_MCP1: BioMAP Diversity Plus: LPS Assay for Monocyte Chemoattractant Protein-1 (MCP1) Biomarker Activity (AID 2283081); settings: primary human HUVEC with PBMC; actives raise or lower the signal;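 for AC50: secreted MCP-1 protein quantified by ELISA in culture supernatant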
# Summary of the method: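 LPS-stimulated HUVEC/PBMC co-culture; chemical, 24 h; MCP-1 by ELISA; bidirectional fit vs DMSO; cytotoxicity via SRB (0.1% stain, 10% TCA fix, 560 nm) in parallel wells.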
# [11] = BSK_LPS_PGE2: BioMAP Diversity Plus: LPS Assay for Prostaglandin E2 (PGE2) Biomarker Activity (AID 2283082); settings: primary human HUVEC with PBMC; actives raise or lower the signal;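 for AC50: secreted prostaglandin E2 measured by ELISA in LPS-stimulated co-culture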
# Summary of the method: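 HUVEC plus human PBMC co-culture stimulated with LPS; secreted PGE2 quantified by ELISA 24 h after chemical dosing. Activity fitted bidirectionally against DMSO baseline; parallel SRB staining (0.1% SRB after 10% TCA fixation, 560 nm) flags overt cytotoxicity.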
# [12] = read-out: Macrophage colony-stimulating factor (MCSF), CSF1 (gene 1435); experiment: BSK_LPS_MCSF: BioMAP Diversity Plus: LPS Assay for Macrophage colony-stimulating factor (MCSF) Biomarker Activity (AID 2283083); settings: primary human HUVEC with PBMC; actives raise or lower the signal
# Summary of the method: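 Compound is added to a human vascular primary co-culture of umbilical vein endothelium and blood mononuclear cells. After 24 h, M-CSF is quantified by ELISA. Signal changes are fitted in both directions against DMSO.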
# [13] = read-out: Tissue Factor, F3 (gene 2152); experiment: BSK_LPS_TissueFactor: BioMAP Diversity Plus: LPS Assay for Tissue Factor Biomarker Activity (AID 2283084); settings: primary human HUVEC with PBMC; actives raise or lower the signal
# Summary of the method: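 In this co-culture system of umbilical vein endothelium with PBMC, stimulated with LPS, cell-surface CD142 is detected by ELISA at 24 h. Endpoint values derive from bidirectional fitting, DMSO serving as baseline.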
# [14] = read-out: Tumor necrosis factor (Homo sapiens) (UniProt P01375); experiment: BSK_LPS_TNFa: BioMAP Diversity Plus: LPS Assay for Tumour Necrosis Factor alpha (TNFa) Biomarker Activity (AID 2283085); settings: primary human HUVEC with PBMC; actives raise or lower the signal
# Summary of the method: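 Human umbilical vein endothelial cells co-cultured with PBMC and stimulated with LPS. TNFa was measured by ELISA 24 h after chemical dosing, fitted bidirectionally relative to DMSO.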
# [15] = read-out: CD38, CD38 (gene 952); experiment: BSK_SAg_CD38: BioMAP Diversity Plus: SAg Assay for CD38 Biomarker Activity (AID 2283087); settings: primary human HUVEC with PBMC; actives raise or lower the signal
# Summary of the method: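 Human HUVEC plus PBMC co-culture stimulated with superantigen; CD38 measured by ELISA 24 h after chemical dosing. Fluorescence read-out, bidirectional fit against DMSO; cytotoxicity tracked in parallel by SRB and Alamar Blue.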
# [16] = read-out: CD40, CD40 (gene 958); experiment: BSK_SAg_CD40: BioMAP Diversity Plus: SAg Assay for CD40 Biomarker Activity (AID 2283088); settings: primary human HUVEC with PBMC; actives raise or lower the signal
# Summary of the method: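 Fluorescence ELISA read-out of CD40 from umbilical vein endothelium plus peripheral blood mononuclear cells, sampled 24 h after dosing. Values come from bidirectional curve fitting with DMSO as baseline.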
# [17] = read-out: CD69, CD69 (gene 969); experiment: BSK_SAg_CD69: BioMAP Diversity Plus: SAg Assay for CD69 Biomarker Activity (AID 2283089); settings: primary human HUVEC with PBMC; actives raise or lower the signal;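 for AC50: cell surface CD69 protein quantified by ELISA with fluorescence detection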
# Summary of the method: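 ELISA, fluorescence read-out: CD69 on human umbilical vein endothelial cell + PBMC co-culture, 24 h post-dosing. Gain or loss of signal fitted bidirectionally against DMSO baseline.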
# [18] = read-out: Monocyte Chemoattractant Protein-1 (MCP1), CCL2 (gene 6347); experiment: BSK_SAg_MCP1: BioMAP Diversity Plus: SAg Assay for Monocyte Chemoattractant Protein-1 (MCP1) Biomarker Activity (AID 2283090); settings: primary human HUVEC with PBMC; actives raise or lower the signal
# Summary of the method: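 MCP-1 levels in the endothelial–PBMC SAg co-culture were quantified by ELISA at 24 h post-dosing; both increases and decreases versus DMSO scored. Cytotoxicity monitored by SRB total protein in parallel cultures.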
# [19] = read-out: Vascular cell adhesion molecule 1 (VCAM1), VCAM1 (gene 7412); experiment: BSK_LPS_VCAM1: BioMAP Diversity Plus: LPS Assay for Vascular cell adhesion molecule 1 (VCAM1) Biomarker Activity (AID 2283086); settings: primary human HUVEC with PBMC; actives raise or lower the signal
# Summary of the method: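 Human umbilical vein endothelial cells co-cultured with PBMC and stimulated with LPS; VCAM-1 measured by ELISA 24 h after dosing. Bidirectional curve fitting against DMSO baseline; cytotoxicity tracked in parallel by SRB total-protein staining.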
# Sequence of Tumor necrosis factor (Homo sapiens) (P01375 whole entry, looked up): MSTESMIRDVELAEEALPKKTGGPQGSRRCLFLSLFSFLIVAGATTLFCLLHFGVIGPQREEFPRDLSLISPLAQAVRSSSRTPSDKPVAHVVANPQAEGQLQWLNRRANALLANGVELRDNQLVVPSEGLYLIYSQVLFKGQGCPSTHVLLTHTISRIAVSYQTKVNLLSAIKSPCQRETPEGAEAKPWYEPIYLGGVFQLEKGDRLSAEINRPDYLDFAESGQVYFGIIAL
# Sequence of E-selectin (Homo sapiens) (P16581 whole entry, looked up): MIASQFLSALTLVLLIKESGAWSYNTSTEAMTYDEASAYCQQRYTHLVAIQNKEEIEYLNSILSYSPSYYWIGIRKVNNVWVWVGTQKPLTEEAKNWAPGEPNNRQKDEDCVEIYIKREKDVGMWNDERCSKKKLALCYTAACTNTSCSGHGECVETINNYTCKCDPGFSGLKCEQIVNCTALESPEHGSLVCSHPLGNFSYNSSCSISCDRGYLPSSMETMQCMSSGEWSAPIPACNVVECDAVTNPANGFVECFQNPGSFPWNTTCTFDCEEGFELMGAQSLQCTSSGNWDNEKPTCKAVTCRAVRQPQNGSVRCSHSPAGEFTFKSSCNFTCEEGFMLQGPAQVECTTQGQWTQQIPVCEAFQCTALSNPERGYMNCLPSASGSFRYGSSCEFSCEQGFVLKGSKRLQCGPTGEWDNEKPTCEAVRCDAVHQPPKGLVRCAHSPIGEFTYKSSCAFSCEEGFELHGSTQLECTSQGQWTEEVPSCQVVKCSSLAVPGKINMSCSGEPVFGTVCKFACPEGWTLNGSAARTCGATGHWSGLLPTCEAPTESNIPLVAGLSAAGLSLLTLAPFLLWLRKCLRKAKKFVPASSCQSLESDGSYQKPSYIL
smiles,measurement,setting,value
COc1ccc(-c2ccccc2)cc1NNC(=O)OC(C)C,outcome,[1],inactive
same,outcome,[2],inactive
same,outcome,[3],inactive
same,outcome,[4],inactive
same,outcome,[5],inactive
same,outcome,[6],inactive
same,outcome,[7],inactive
same,outcome,[8],inactive
same,outcome,[9],inactive
same,outcome,[10],inactive
same,AC50,[11],1.84 µM (active)
same,outcome,[12],inactive
same,outcome,[13],inactive
same,AC50,[14],4.44 µM (active)
same,outcome,[15],inactive
same,outcome,[16],inactive
same,outcome,[17],inactive
same,outcome,[18],inactive
CNC(=O)N(C)c1nnc(C(C)(C)C)s1,outcome,[1],inactive
same,outcome,[2],inactive
same,outcome,[3],inactive
same,outcome,[4],inactive
same,outcome,[5],inactive
same,outcome,[6],inactive
same,outcome,[7],inactive
same,outcome,[8],inactive
same,outcome,[9],inactive
same,outcome,[10],inactive
same,outcome,[11],inactive
same,outcome,[12],inactive
same,outcome,[13],inactive
same,outcome,[14],inactive
same,outcome,[19],inactive
same,outcome,[16],inactive
same,outcome,[17],inactive
same,outcome,[18],inactive
CS(=O)(=O)c1cc(C(F)(F)F)ccc1C(=O)c1cnoc1C1CC1,outcome,[1],inactive
same,outcome,[2],inactive
same,outcome,[3],inactive
same,outcome,[4],inactive
same,outcome,[5],inactive
same,outcome,[6],inactive
same,outcome,[7],inactive
same,outcome,[8],inactive
same,outcome,[9],inactive
same,outcome,[10],inactive
same,outcome,[11],inactive
same,outcome,[12],inactive
same,outcome,[13],inactive
same,outcome,[14],inactive
same,AC50,[15],5.57 µM (active)
same,outcome,[16],inactive
same,outcome,[17],inactive
same,outcome,[18],inactive
CCN(CC)C(=O)C(C)Oc1cccc2ccccc12 (stereo not given),outcome,[1],inactive
same,outcome,[2],inactive
same,outcome,[3],inactive
same,outcome,[4],inactive
same,outcome,[5],inactive
same,outcome,[6],inactive
same,outcome,[7],inactive
same,outcome,[8],inactive
same,outcome,[9],inactive
same,outcome,[10],inactive
same,outcome,[11],inactive
same,AC50,[12],0.274 µM (active)
same,outcome,[13],inactive
same,outcome,[14],inactive
same,outcome,[16],inactive
same,outcome,[17],inactive
same,outcome,[18],inactive
COCc1cnc(C2=NC(C)(C(C)C)C(=O)N2)c(C(=O)O)c1 (stereo not given),outcome,[1],inactive
same,outcome,[2],inactive
same,outcome,[3],inactive
same,outcome,[4],inactive
same,outcome,[5],inactive
same,outcome,[6],inactive
same,outcome,[7],inactive
same,outcome,[8],inactive
same,outcome,[9],inactive
same,outcome,[10],inactive
same,outcome,[11],inactive
same,outcome,[12],inactive
same,outcome,[13],inactive
same,outcome,[14],inactive
same,outcome,[19],inactive
same,outcome,[16],inactive
same,outcome,[17],inactive
same,outcome,[18],inactive
COP(=S)(OC)Oc1ccc([N+](=O)[O-])c(C)c1,outcome,[1],inactive
same,outcome,[2],inactive
same,outcome,[3],inactive
same,AC50,[4],15.1 µM (active)
same,outcome,[5],inactive
same,outcome,[6],inactive
same,outcome,[7],inactive
same,AC50,[8],10.6 µM (active)
same,outcome,[9],inactive
same,AC50,[10],20 µM (active)
same,outcome,[11],inactive
same,AC50,[12],20 µM (active)
same,outcome,[13],inactive
same,outcome,[14],inactive
same,outcome,[15],inactive
same,AC50,[16],7.6 µM (active)
same,AC50,[17],37 µM (active)
same,outcome,[18],inactive
Cc1nc(N(C)C)nc(OC(=O)N(C)C)c1C,outcome,[1],inactive
same,outcome,[2],inactive
same,outcome,[3],inactive
same,outcome,[4],inactive
same,outcome,[5],inactive
same,outcome,[6],inactive
same,outcome,[7],inactive
same,outcome,[8],inactive
same,outcome,[9],inactive
same,outcome,[10],inactive
same,outcome,[11],inactive
same,outcome,[12],inactive
same,outcome,[13],inactive
same,outcome,[14],inactive
same,outcome,[16],inactive
same,outcome,[17],inactive
same,outcome,[18],inactive
COP(=S)(OC)SCn1nnc2ccccc2c1=O,outcome,[1],inactive
same,outcome,[2],inactive
same,outcome,[3],inactive
same,outcome,[4],inactive
same,outcome,[5],inactive
same,outcome,[6],inactive
same,outcome,[7],inactive
same,outcome,[8],inactive
same,outcome,[9],inactive
same,AC50,[10],20 µM (active)
same,AC50,[11],13.8 µM (active)
same,outcome,[12],inactive
same,AC50,[13],16.9 µM (active)
same,AC50,[14],5.58 µM (active)
same,AC50,[16],20 µM (active)
same,AC50,[17],20 µM (active)
same,outcome,[18],inactive
Nc1c(Cl)c(F)nc(OCC(=O)O)c1Cl,outcome,[1],inactive
same,outcome,[2],inactive
same,outcome,[3],inactive
same,outcome,[4],inactive
same,outcome,[5],inactive
same,outcome,[6],inactive
same,outcome,[7],inactive
same,outcome,[8],inactive
same,outcome,[9],inactive
same,outcome,[10],inactive
same,outcome,[11],inactive
same,outcome,[12],inactive
same,AC50,[13],5.36 µM (active)
same,outcome,[14],inactive
same,outcome,[19],inactive
same,outcome,[15],inactive
same,outcome,[16],inactive
same,outcome,[17],inactive
same,outcome,[18],inactive
